Assay results taken from PubChem BioAssay (Tox21).
Several values for one entry are separate records, joined by “and”; a condition that tells them apart may be missing. Equal entries are not always repeated. Records with an inconclusive call do not appear. Activity calls are given as the source filed them. Calls follow the shape of the dose curve; as a rule, active = well fitted curve in the direction sought with a large enough effect in the repeat runs; inconclusive = weak or mixed curves; inactive = no such curve, though single readings can be large; an effect the other way counts as inactive or inconclusive.

Key:
[1] = A CellTox Green Cytotoxicity Assay to monitor cytotoxicity in HepG2 cells - 32 hour (AID 1224883); conditions: CellTox Green fluorescence; series mostly up to 76.8 µM; also: nearly all actives have a fitted effect of over 50% in size
Outline: (§1)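 Real-time cytotoxicity: fluorescence of a cell-impermeant cyanine dye binding DNA of dead HepG2 cells, measured repeatedly (0–40 h) during compound exposure at 37 C. Cells seeded 600/well with reagent, dosed after 5 h.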

[2] = A CellTox Green Cytotoxicity Assay to monitor cytotoxicity in HEK293 cells - 8 hour (AID 1224884); conditions: CellTox Green fluorescence; series mostly up to 76.8 µM; also: nearly all actives have a fitted effect of over 35% in size
Outline: (§2)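 Fluorescence from a DNA-binding dye excluded by viable cells was measured repeatedly in the same HEK293 wells (600 cells/well) during continuous compound exposure at 37 C. Each assay gives one read point: 0, 8, 16, 24, 32 or 40 h.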

[3] = qHTS RealTime-Glo MT Cell Viability Assay in HepG2 cells - 16 hour (AID 1224885); conditions: RealTime-Glo luminescence; series mostly up to 76.8 µM; also: nearly all actives have a fitted effect of over 50% in size
Outline: (§3)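 Cell number in HepG2 cultures estimated from NanoLuc luminescence generated by metabolic reduction of a prosubstrate by living cells. The homogeneous, nonlytic format allowed repeated reads at 0, 8, 16, 24, 32 and 40 h of compound exposure.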

[4] = qHTS RealTime-Glo MT Cell Viability Assay in HEK293 cells - 8 hour (AID 1224887); conditions: RealTime-Glo luminescence; series mostly up to 76.8 µM; also: nearly all actives have a fitted effect of over 50% in size
Outline: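 Luminescence, which tracks viable cell number through reduction of the prosubstrate to a NanoLuc substrate, was read over continuous 37 C culture. Cells (600/well) were premixed with reagent and rested 5 h before 23 nL of compound in DMSO was pinned.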

[5] = A CellTox Green Cytotoxicity Assay to monitor cytotoxicity in HEK293 cells - 16 hour (AID 1224888); conditions: CellTox Green fluorescence; series mostly up to 76.8 µM; also: nearly all actives have a fitted effect of over 35% in size
Outline: as §2

[6] = qHTS RealTime-Glo MT Cell Viability Assay in HepG2 cells - 0 hour (AID 1224889); conditions: RealTime-Glo luminescence; series mostly up to 76.8 µM; also: nearly all actives have a fitted effect of over 50% in size
Outline: as §3

[7] = A CellTox Green Cytotoxicity Assay to monitor cytotoxicity in HepG2 cells - 8 hour (AID 1224890); conditions: CellTox Green fluorescence; series mostly up to 76.8 µM; also: nearly all actives have a fitted effect of over 45% in size
Outline: as §1

[8] = qHTS assay to identify small molecule antagonists of the estrogen receptor alpha (ER-alpha) signaling pathway using the BG1 cell line in the presence of 0.1 nM 17-beta-estradiol - cell viability counter screen (AID 1259241); conditions: VM7Luc4E2 (BG1) viability, CellTiter-Fluor protease, 22 h, 0.1 nM estradiol agonist added; series mostly up to 92.4 µM; also: nearly all actives have a fitted effect of over 40% in size
Outline: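 Viability in VM7Luc4E2 cells after 22 hr compound exposure under 0.1 nM 17beta-estradiol stimulation, by CellTiter-Fluor.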

[9] = qHTS assay to identify small molecule antagonists of the androgen receptor (AR) signaling pathway using the MDA cell line in the presence of 0.5 nM R1881 - cell viability counter screen (AID 1259242); conditions: MDA-kb2 viability, CellTiter-Fluor protease fluorescence, 16 h; series mostly up to 92.4 µM; also: nearly all actives have a fitted effect of over 45% in size
Outline: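 Live-cell protease activity was measured by CellTiter-Fluor fluorescence after 30 min. Before that, MDA-kb2 MMTV-luciferase cells had 16 hr at 37C without CO2, exposed to test compounds and 0.5 nM R1881 final.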

[10] = qHTS RealTime-Glo MT Cell Viability Assay in HEK293 cells - 24 hour (AID 1224886); conditions: RealTime-Glo luminescence; series mostly up to 76.8 µM; also: nearly all actives have a fitted effect of over 50% in size
Outline: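 Homogeneous bioluminescent viability format in HEK293 cells (600 cells/well). Following 5 h at 37 C/5% CO2, 23 nL compound was pintooled; the signal was measured repeatedly during 40 h incubation.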

Measured: Potency
Potency is read from the fitted curve at half-maximal effect.

Oc1ccc(-c2ccc(O)cc2)cc1
inactive: [1] | [2] | [3] | [4] | [5] | [6] | [7] | [8] | [9]

Cc1ccc(-n2[nH]c(C)c(N=Nc3cccc(-c4cccc(C(=O)O)c4)c3O)c2=O)cc1C
inactive: [1] | [2] | [3] | [4] | [5] | [6] | [7]

O=C(O)CC(=O)O
inactive: [1] | [2] | [3] | [10] | [5] | [6] | [7] | [8] | [9]

Cc1cc(C)c(C=O)c(C)c1
inactive: [1] | [2] | [3] | [10] | [5] | [6] | [8] | [9]

Clc1cccnc1
inactive: [1] | [2] | [3] | [4] | [5] | [6] | [7] | [8] | [9]

COc1ccc2sc(C(=O)Nc3nnn[nH]3)c(OC(C)C)c2c1
inactive: [1] | [2] | [3] | [4] | [5] | [6] | [7] | [8] | [9]

CC(C)=C1CC[C@@H](C)CC1=O
inactive: [1] | [2] | [3] | [10] | [5] | [6] | [7] | [8] | [9]

CC(=O)OC1CCCCC1
inactive: [1] | [2] | [3] | [4] | [5] | [6] | [7] | [8] | [9]

Cc1occc1SSc1ccoc1C
inactive: [2] | [3] | [10] | [6] | [8] | [9]
active: [1] 54.9 µM

CC1(C)COCN1
inactive: [1] | [2] | [3] | [10] | [6] | [7] | [8]

COc1cccc(OC)c1O
inactive: [1] | [2] | [3] | [4] | [5] | [6] | [7] | [8] | [9]

CCCC(=O)OCC(COC(=O)CCC)OC(=O)CCC
inactive: [1] | [2] | [3] | [4] | [5] | [6] | [7] | [8] | [9]

CCOCN(C(=O)CS(=O)(=O)O)c1c(C)cccc1CC
inactive: [1] | [2] | [3] | [4] | [5] | [6] | [7] | [8] | [9]

CCCCOC(=O)C(C)CC (stereo not given)
inactive: [1] | [2] | [3] | [4] | [6] | [7] | [9]

CN(Cc1cc(Br)cc(Br)c1N)C1CCCCC1
active: [1] 12 µM
inactive: [2] | [3] | [6] | [8] | [9]

CC(=O)c1ccccc1N
inactive: [1] | [2] | [3] | [6] | [8] | [9]

CO[C@H]1C=CO[C@@]2(C)Oc3c(C)c(O)c4c(O)c(cc(O)c4c3C2=O)NC(=O)/C(C)=C\C=C/[C@H](C)[C@H](O)[C@@H](C)[C@@H](O)[C@@H](C)[C@H](OC(C)=O)[C@@H]1C
inactive: [1] | [2] | [3] | [5] | [7]
active: [8] 27.5 µM

Nc1ccc2cc3ccc(N)cc3nc2c1
inactive: [6]
active: [1] 49 µM and 21.3 µM | [2] 49 µM and 21.3 µM | [10] 2.45 µM and 3.01 µM | [4] 24.5 µM | [5] 49 µM and 21.3 µM | [7] 49 µM and 21.3 µM

CCOC(=O)C1=C(C)NC(C)=C(C(=O)OCC)C1c1ccccc1/C=C/C(=O)OC(C)(C)C
inactive: [1] | [2] | [10] | [4] | [7] | [8] | [9]
active: [6] 3.38 µM

CCCOc1sc(C(=O)N2CCC(c3cc(CN)ccc3F)CC2)c(C)c1Br
active: [1] 17.9 µM | [2] 40 µM | [3] 22.5 µM | [4] 17.9 µM | [5] 35.7 µM | [7] 40 µM | [9] 39.7 µM

O=C(c1ccccc1)c1cc(Cl)ccc1O
inactive: [1] | [2] | [3] | [5] | [6] | [7] | [8] | [9]

O=C1c2c(O)ccc([N+](=O)[O-])c2C(=O)c2c([N+](=O)[O-])ccc(O)c21
inactive: [1] | [2] | [5] | [7]
active: [3] 24.3 µM | [8] 30.4 µM | [9] 27.1 µM

CCCCCCC(C)Nc1ccc(Nc2ccccc2)cc1 (stereo not given)
active: [10] 21.9 µM | [4] 19.5 µM
inactive: [1] | [2] | [5] | [7] | [8]

NC(=O)c1nc(-c2cccc(-c3cc(F)ccc3OCC(F)(F)C(F)(F)F)c2)n[nH]1
inactive: [2] | [3] | [4] | [5] | [6] | [8] | [9]
active: [1] 43.6 µM

C=CC(=O)OCCC#N
inactive: [1] | [2] | [3] | [4] | [6] | [7] | [8] | [9]
